From publication PMC4336329 (PLoS ONE, 2015)
The whole screen tested about 310,000 compounds, of which about 14,000 (4.5%) showed an effect of 50% or more. Effects have a minus sign here. The sample holds strong results, similar compounds and a random draw of the others, so the mix is not that of the screen.

These molecules were tested against human ether-à-go-go-related gene (hERG) potassium channel (human, UniProt Q12809) (assay: primary screen, population patch clamp on CHO cells stably expressing hERG; higher = less effect of the substance).
Chain of human ether-à-go-go-related gene (hERG) potassium channel (Q12809 whole entry, looked up): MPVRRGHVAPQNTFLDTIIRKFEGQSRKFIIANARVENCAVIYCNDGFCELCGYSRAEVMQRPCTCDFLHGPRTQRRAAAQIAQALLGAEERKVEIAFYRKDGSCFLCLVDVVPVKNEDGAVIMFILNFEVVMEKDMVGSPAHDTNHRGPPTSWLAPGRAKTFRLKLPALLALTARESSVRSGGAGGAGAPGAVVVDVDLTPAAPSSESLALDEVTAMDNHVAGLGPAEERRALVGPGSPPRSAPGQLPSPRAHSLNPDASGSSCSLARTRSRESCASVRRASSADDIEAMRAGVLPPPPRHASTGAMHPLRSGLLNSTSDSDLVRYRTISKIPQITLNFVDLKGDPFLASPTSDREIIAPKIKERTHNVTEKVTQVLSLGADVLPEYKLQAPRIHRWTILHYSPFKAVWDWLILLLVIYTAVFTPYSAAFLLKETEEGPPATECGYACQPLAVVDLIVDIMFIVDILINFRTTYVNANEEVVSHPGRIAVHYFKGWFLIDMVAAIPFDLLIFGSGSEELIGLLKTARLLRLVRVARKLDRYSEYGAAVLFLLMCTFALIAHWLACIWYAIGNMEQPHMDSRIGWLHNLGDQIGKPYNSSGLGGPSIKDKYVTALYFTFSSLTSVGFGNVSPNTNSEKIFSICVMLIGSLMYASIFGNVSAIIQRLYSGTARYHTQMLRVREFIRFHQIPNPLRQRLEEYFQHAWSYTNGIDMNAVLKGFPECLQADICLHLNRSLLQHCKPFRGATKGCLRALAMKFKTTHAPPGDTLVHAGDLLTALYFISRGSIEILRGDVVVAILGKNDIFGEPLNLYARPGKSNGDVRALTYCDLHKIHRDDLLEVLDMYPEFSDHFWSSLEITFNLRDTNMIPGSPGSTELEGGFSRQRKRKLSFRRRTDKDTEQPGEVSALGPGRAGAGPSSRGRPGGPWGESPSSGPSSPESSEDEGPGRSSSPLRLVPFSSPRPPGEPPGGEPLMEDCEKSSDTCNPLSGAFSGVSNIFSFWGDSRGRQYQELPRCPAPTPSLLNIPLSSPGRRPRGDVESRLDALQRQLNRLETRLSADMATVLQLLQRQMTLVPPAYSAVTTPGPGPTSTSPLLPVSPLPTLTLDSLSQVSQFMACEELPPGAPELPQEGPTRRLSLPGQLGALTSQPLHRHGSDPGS
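Also: peak tail current of the secondary pulse compared with the same well before compound.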

Going from COc1cccc(CN2CCN(Cc3cc(OC)c(OC)cc3OC)CC2)c1.O=C(O)C(=O)O to Cc1cccc(C)c1OCCN1CCOCC1.O=C(O)C(=O)O, the “hERG current change (%, negative = inhibition) at 10uM” value rises from -29.1% to -0.56%.

Compared with Cc1ccc(N2C(=O)CS(=O)(=O)CC2=O)cc1, COc1ccccc1OCC(=O)Nc1c2c(nn1-c1ccccc1)CS(=O)(=O)C2 is lower in “hERG current change (%, negative = inhibition) at 10uM” value: 22.9% for the first, -8.22% for the second.

First: CC[C@H](C)[C@H](NC(N)=O)C(=O)NCCc1ccc(OC)c(OC)c1
Second: Cc1cccc(CSCCNC(=O)CN(c2cc(C)cc(C)c2)S(C)(=O)=O)c1
The “hERG current change (%, negative = inhibition) at 10uM” value of the first is higher: 20.1% for the first, -23.9% for the second.

Going from O=[N+]([O-])C(=C1Nc2ccccc2N1)/C(Cl)=C(/Cl)Br to N/C(Cc1ccc([N+](=O)[O-])cc1)=N\OC(=O)COc1ccc2ccccc2c1, the “hERG current change (%, negative = inhibition) at 10uM” value falls from 19.8% to -14.4%.

First: Brc1ccc2nc(-c3cccs3)c(NCC3CCCO3)n2c1 (stereo not shown)
Second: c1csc(-c2nc(NCC3CCCO3)c3ccccc3n2)c1 (stereo not shown)
The “hERG current change (%, negative = inhibition) at 10uM” value of the first is lower: -52.6% for the first, -20.5% for the second.

Compared with N#Cc1nc(-c2cccs2)oc1NCC1CCCO1 (stereo not shown), O=C(CSc1nc(C2CC2)nc2sc3c(c12)CCCC3)NCc1ccco1 is higher in “hERG current change (%, negative = inhibition) at 10uM” value: -10% for the first, -6.99% for the second.

Compared with Cc1c(C)c2cc(Cl)c(OCC(=O)N3C[C@H]4C[C@@H](C3)c3cccc(=O)n3C4)cc2oc1=O, COc1ccc(N(CC(=O)NC2CCCC2)S(=O)(=O)c2c(C)[nH]c(=O)[nH]c2=O)cc1 is higher in “hERG current change (%, negative = inhibition) at 10uM” value: 1.78% for the first, 10.2% for the second.

Compared with O=C(Nc1c2c(nc3ccccc13)CCCC2)c1ccccc1Cl, Cc1ccccc1C(=O)Nc1c2c(nc3ccccc13)CCCC2 is lower in “hERG current change (%, negative = inhibition) at 10uM” value: 17.2% for the first, -5.54% for the second.

Compared with CC(=O)c1ccc(Nc2c3c(nc4ccccc24)CCCC3)cc1, CC(=O)c1cccc(Nc2c3c(nc4ccccc24)CCC3)c1.Cl is lower in “hERG current change (%, negative = inhibition) at 10uM” value: -53.3% for the first, -68.8% for the second.

Going from O=C(O)c1cccc(Nc2c3ccccc3nc3ccccc23)c1 to CC(=O)c1cccc(Nc2nc(-c3ccccc3)nc3ccccc23)c1.Cl, the “hERG current change (%, negative = inhibition) at 10uM” value rises from 19.7% to 26.9%.

First: CCC(CC)C(=O)NC12CC3CC(CC(C3)C1)C2
Second: NC(=O)c1ccc[n+](CC(=O)OCCC23CC4CC(CC(C4)C2)C3)c1.[Cl-]
The “hERG current change (%, negative = inhibition) at 10uM” value of the first is lower: 5.15% for the first, 11.8% for the second.

Going from CC(NC(=O)C(=O)N1CCOCC1)C(c1cccs1)N1CCN(c2ccc(F)cc2)CC1 (stereo not shown) to Cc1ccc(C(C)C)c(OCC(O)CN2CCOCC2)c1 (stereo not shown), the “hERG current change (%, negative = inhibition) at 10uM” value falls from -0.955% to -2.99%.

Going from Cc1nc(C(F)(F)F)nc(Nc2ccc(Br)cc2)c1C#N to Cc1ccc(Cn2c(Sc3ncccn3)nc3c2c(=O)[nH]c(=O)n3C)cc1, the “hERG current change (%, negative = inhibition) at 10uM” value falls from 12.2% to -5.24%.

Compared with COc1ccc(C=C(c2nc3ccccc3s2)c2nc3ccccc3s2)cc1O, Cl.c1ccc(-c2ccccc2OCCOCCN2CCc3ccccc3C2)cc1 is lower in “hERG current change (%, negative = inhibition) at 10uM” value: 3.94% for the first, -28.7% for the second.

Compared with Cc1ccc2c(c1)N(CCC(=O)NCCN1CCOCC1)C(=O)CO2, Cc1ccc(C(C)C)c(OCC(O)CN2CCN(CCO)CC2)c1.Cl (stereo not shown) is lower in “hERG current change (%, negative = inhibition) at 10uM” value: -2.16% for the first, -13.9% for the second.

Going from O=C(O)c1cccc(CN2C(=O)SC(Nc3ccccc3)C2=O)c1 (stereo not shown) to O=C(NNc1ncccc1-n1cccc1)c1ccc(Cl)cc1, the “hERG current change (%, negative = inhibition) at 10uM” value falls from 2.16% to -15.4%.

Compared with Cl.OC(COc1ccc(Cl)cc1Cl)CN1CCc2ccccc2C1 (stereo not shown), OC(COc1ccc(F)cc1Cl)CN1CCc2ccccc2C1 (stereo not shown) is higher in “hERG current change (%, negative = inhibition) at 10uM” value: -58.6% for the first, -41.7% for the second.

Going from Cl.Clc1ccc(OCCOCCN2CCc3ccccc3C2)c(Cl)c1 to Cl.Clc1ccc(OCCCN2CCc3ccccc3C2)c(Br)c1, the “hERG current change (%, negative = inhibition) at 10uM” value rises from -69.8% to -34.8%.

First: Cc1ccc(C(C)C)c(OCCCN2CCc3ccccc3C2)c1.Cl
Second: Cc1ccc(C(C)C)c(OCCN2CCc3ccccc3C2)c1.Cl
The “hERG current change (%, negative = inhibition) at 10uM” value of the first is lower: -70.1% for the first, 14.5% for the second.

First: OC(COc1ccc(Cl)cc1Cl)Cn1ccnc1 (stereo not shown)
Second: Cc1ccc(C(C)C)c(OCC(O)CN2CCc3ccccc3C2)c1.Cl (stereo not shown)
The “hERG current change (%, negative = inhibition) at 10uM” value of the first is higher: 9.67% for the first, -65% for the second.

First: Cc1ccc(C)c(OCCCN2CCc3ccccc3C2)c1.Cl
Second: CCOC(=O)C1=C(N)n2c(s/c(=C/c3ccco3)c2=O)=C(C(=O)OC)C1c1ccco1 (stereo not shown)
The “hERG current change (%, negative = inhibition) at 10uM” value of the first is lower: -49.4% for the first, -2.57% for the second.

With CCOC(=O)/C=C1\SCC(=O)N1CC(=O)NCCOC the “hERG current change (%, negative = inhibition) at 10uM” value was -10.2%.
